ChEMBL document CHEMBL3988442, “University of Dundee, Small-Polar-MMV Screening Library” (2021)
Hit rate of the full screen: of about 69,000 compounds, about 1,000 (1.4%) showed an effect of 50% or more. The list comes from a sample in which strong results are over-represented; it also holds similar structures and randomly drawn compounds.

Tested on: Leishmania donovani
Test: Leishmania intramacrophage assay
Type: functional, organism-based
Set-up: scale not given: in the data most compounds retested in dose-response had high values

SMILES	Percent Effect (30.3 µM, […]) [%]	Percent Effect (30 µM, 30.03 µM) [%]
C[C@H]1C[C@H]2CN(Cc3ccccn3)CC[C@@H]2O1.O=C(O)C(F)(F)F.O=C(O)C(F)(F)F	19.92	
CCCn1cc(C(=O)NCCS(N)(=O)=O)c2ccccc21	23.59	
CCCn1cc(C(=O)NCCCC(N)=O)c2ccccc21	41.21	
CC(C)NC(=O)[C@H]1C[C@H]2NCCO[C@@H]2C1	20.26	
O=C(Nc1ccc(F)cc1)N1CCC(CO)(Nc2ccccc2)CC1	1.566	
O=C(O)C(F)(F)F.O=C(O)C(F)(F)F.c1cncc(COC[C@@H]2CCC[C@]23CNCCO3)c1	27.95	
CC(C)(CNc1ccc(C#N)c(C(F)(F)F)c1)C(N)=O	20.21	
Cl.O=C1CC2(CCCNC2)C(=O)N1Cc1ccccc1 (centres undefined)		10.36
O=C(Nc1cccnc1)[C@H]1C[C@H]2OCC[C@H]2N(CC2CC2)C1.O=C(O)C(F)(F)F.O=C(O)C(F)(F)F	5.172	
CC(N)Cc1ccccc1Sc1ccccc1.O=C(O)/C=C\C(=O)O (centres undefined)	100.2	
CC(C)CN1CCC2(CC1)C(=O)Nc1ccc(C(=O)NC(C)C)cc12.O=C(O)C(F)(F)F	-1.007	
Fc1cccnc1O[C@@H]1CN(Cc2ccco2)[C@@H]2CCCO[C@@H]21.O=C(O)C(F)(F)F.O=C(O)C(F)(F)F	0.2133	
Cl.NC(Cc1nc(-c2ccccc2)no1)c1ccccc1 (centres undefined)	-5.876	
Cc1nc(CO[C@@H]2CN(Cc3cccnc3)[C@@H]3COC[C@@H]32)cs1.O=C(O)C(F)(F)F.O=C(O)C(F)(F)F	21.07	
COCCN1CC[C@@H]2CN(Cc3cccnc3OC)C[C@@H]2C1.O=C(O)C(F)(F)F.O=C(O)C(F)(F)F	55.04	
CNC(=O)[C@@H]1[C@H]2CNCCN2C[C@H]1c1ccccc1	3	
COc1ccc(-c2ccccc2CCN)c(OC)c1	75.35	
c1ccc(CCN2C[C@@H]3OCCN(c4ncccn4)[C@@H]3C2)cc1	6.788	
COCC1CC2(CCN(Cc3cccnc3)CC2)CN1C(C)C (centres undefined)	20.26	
O=C(c1ccc2c(c1)OCO2)N1CCC(C(=O)O)(c2ccccc2)CC1	0.8951	
O=C(Cc1cnccn1)N1C[C@H]2CC[C@@H]1CN(Cc1cscn1)C2	50.19	
C[C@@H]1C(=O)NC[C@H]2CN(Cc3ccsc3)C[C@H]21.O=C(O)C(F)(F)F		28.53
c1ccc(CN2C[C@@H]3OCCN(CC4CCCO4)[C@@H]3C2)nc1 (some centres undefined)		15.57
O=C(N1CCOCC1)[C@@]12CCO[C@@H]1CCN(Cc1ccncc1)C2.O=C(O)C(F)(F)F.O=C(O)C(F)(F)F	2.48	
O=C(O)C(F)(F)F.O=C(O)C(F)(F)F.c1cncc(CN2CC[C@H]3O[C@@H](COCC4CC4)CC[C@H]32)c1		39.71

SMILES	Percent Effect (30.3 µM, […]) [%]	Percent Effect (30 µM, 30.03 µM) [%]
O=C(O)C(F)(F)F.O=C(O)C(F)(F)F.O=C(O)C(F)(F)F.c1cncc(CN2CCO[C@H]3[C@H](OCCN4CCCC4)CC[C@@H]32)c1	-1.777	
CC(C)NC(=O)[C@@H]1C[C@H]2NCC[C@H]2O1.Cl	56.79	
CCc1c(C)[nH]c(C2(N)CCCC2)nc1=O.Cl	9.424	
Cc1ccc(CN2C[C@@H]3CCN(Cc4ccncc4)C(=O)[C@H]3C2)s1.O=C(O)C(F)(F)F.O=C(O)C(F)(F)F	7.943	
COc1ncccc1CN1C[C@H]2CCN(C(C)C)C[C@H]2C1.O=C(O)C(F)(F)F.O=C(O)C(F)(F)F	-4.656	
Cc1noc(C)c1CN1C[C@H]2CN(Cc3cccc(F)c3)C[C@H]2C1.O=C(O)C(F)(F)F.O=C(O)C(F)(F)F	50.84	
O=C(C[C@@H]1COC[C@H]2CN(Cc3cccnc3)C[C@@H]12)NCC1CC1.O=C(O)C(F)(F)F.O=C(O)C(F)(F)F	18.63	
Fc1ccccc1CN1C[C@@H]2OCCN(c3ncccn3)[C@@H]2C1	15.52	
O=C(O)C(F)(F)F.c1cnc(N2CCCC3(CCN(CC4CCC4)C3)C2)nc1 (centres undefined)	67.66	
O=C(O)C(F)(F)F.c1cnc(N2CCC3(CCCN(CC4CC4)C3)CC2)nc1	32.8	
N#Cc1ccc(N2CCC(OC3CCOCC3)CC2)cc1Cl	58.7	
Fc1cnc(N2CCN3C[C@H](Oc4cncnc4)C[C@H]3C2)nc1.O=C(O)C(F)(F)F.O=C(O)C(F)(F)F	16.13	
Cc1ccc(NC(=O)N2CCC(CO)(Nc3ccccc3)CC2)cc1	64.38	
COCC1CC2(CCN(c3cc(OC)ncn3)CC2)CN1C(C)C.O=C(O)C(F)(F)F (centres undefined)	17.84	
CN(C)C[C@H]1C[C@@H]2CN(Cc3ccoc3)C[C@@H]2O1.O=C(O)C(F)(F)F.O=C(O)C(F)(F)F	4.803	
O=C(O)C(F)(F)F.c1cncc(N2CCO[C@H]3CN(CC4CCOC4)C[C@H]32)c1 (some centres undefined)	31.71	
Cc1c(C2N3C[C@]4(C)CN2C[C@](C)(C3)C4=O)[nH]c(=O)[nH]c1=O (some centres undefined)	18.9	
Cn1ccnc1CN1C[C@@H]2OCCN(c3ncccn3)[C@@H]2C1	50.19	
Cl.Cl.NC[C@H]1[C@H]2CN(Cc3ccccc3)C[C@@H]12		3.608
CNS(=O)(=O)CC(=O)NC(C)Cc1ccccc1Br (centres undefined)	6.804	
CCCc1nc2c(c(C)c(C)n2CCN(C)C)c(N)c1CC	99.96	
COc1ccccc1CC(=O)N1C[C@H]2CC[C@@H]1CN(Cc1cscn1)C2	-17.19	
CCCn1nc(C)c(-c2cncn2CC2(N(C)C)CCC(C)CC2)c1C (centres undefined)	1.091	
Fc1ccc(CN2C[C@@H](OCc3ccccn3)[C@H]3COC[C@H]32)cc1.O=C(O)C(F)(F)F.O=C(O)C(F)(F)F	38.45	
